Bioassay records from PubChem.
IDE act = activators of human insulin-degrading enzyme in cells; HEK cells, FAbeta-B cleavage, fluorescence polarization; 0% vehicle, 100% cell-free pure enzyme wells; 340,000 compounds, 0.073% hits; activation, % at 5.96 µM; AID 493087; P14735;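 active = activation above the mean of all tested compounds plus 3 SD, set per screening campaign, cut at about 17% in these data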
Target sequence (P14735 whole entry, looked up): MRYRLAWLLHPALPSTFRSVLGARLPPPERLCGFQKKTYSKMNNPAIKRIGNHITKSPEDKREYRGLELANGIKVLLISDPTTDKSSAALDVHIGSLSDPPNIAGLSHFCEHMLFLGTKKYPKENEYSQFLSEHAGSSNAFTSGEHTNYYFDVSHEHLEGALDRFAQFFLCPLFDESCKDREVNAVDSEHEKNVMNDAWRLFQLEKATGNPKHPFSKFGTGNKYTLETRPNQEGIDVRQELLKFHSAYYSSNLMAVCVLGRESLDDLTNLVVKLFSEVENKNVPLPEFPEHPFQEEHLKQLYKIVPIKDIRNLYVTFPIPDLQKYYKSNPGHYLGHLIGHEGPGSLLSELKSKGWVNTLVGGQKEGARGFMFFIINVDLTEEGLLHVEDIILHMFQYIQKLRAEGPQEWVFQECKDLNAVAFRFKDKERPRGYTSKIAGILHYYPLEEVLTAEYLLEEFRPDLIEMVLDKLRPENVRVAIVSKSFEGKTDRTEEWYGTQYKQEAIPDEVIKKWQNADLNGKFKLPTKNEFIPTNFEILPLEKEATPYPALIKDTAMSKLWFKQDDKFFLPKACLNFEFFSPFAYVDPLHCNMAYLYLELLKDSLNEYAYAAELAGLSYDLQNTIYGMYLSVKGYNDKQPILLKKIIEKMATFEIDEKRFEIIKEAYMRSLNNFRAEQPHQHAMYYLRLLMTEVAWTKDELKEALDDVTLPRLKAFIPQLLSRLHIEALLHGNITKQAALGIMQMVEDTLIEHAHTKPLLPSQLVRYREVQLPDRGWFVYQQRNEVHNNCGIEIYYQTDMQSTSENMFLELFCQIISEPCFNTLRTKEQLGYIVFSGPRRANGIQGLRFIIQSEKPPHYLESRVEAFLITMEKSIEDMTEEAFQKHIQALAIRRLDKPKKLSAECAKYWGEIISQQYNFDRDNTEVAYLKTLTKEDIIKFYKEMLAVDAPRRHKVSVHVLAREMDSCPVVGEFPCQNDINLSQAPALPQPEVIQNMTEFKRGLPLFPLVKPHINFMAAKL
IDE cell inh = inhibits human insulin-degrading enzyme in HEK cells. 320,000 compounds, 0.41% hits. P14735. FAbetaB cleavage, fluorescence polarization. AID 434962. inhibition, % at 5.59 µM;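 active = percent inhibition above the average of all tested compounds plus 3 SD, set per screening campaign, cut at about 16% in these data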;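 also: IDE supplied by intact live HEK cells; FP after avidin binding of uncleaved biotin substrate so inhibition keeps polarization high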
TPT1 inhibitor = inhibitors of Candida albicans tRNA 2'-phosphotransferase TPT1; AID 1962; inhibition, % at 5 µM; 300,000 compounds, 0.81% hits; recombinant caTPT1, FP RNA substrate dephosphorylation;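 active = inhibition above the mean of all tested compounds plus 3 SD, set per screening campaign, cut at about 24% in these data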
HNF4A DNA FP = change in binding of human HNF4 alpha to DNA | HNF4a-FITC DNA binding, fluorescence polarization, 1 h | activity change, % at 10 µM | 360,000 compounds, 0.3% hits | AID 1224865; in the data active = activity change above about 30%, passing the limit was not always enough
CRFBP-R2 agonist = agonists of human CRF-binding protein/CRF-R2 receptor complex | HEK293 CRF-R2/CRF-BP, calcium dye fluorescence (FLIPR); percent of saturating CRF peptide response | activation, % at 13.2 µM | 350,000 compounds, 0.46% hits | AID 588473;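 active = activation of at least 50%, plus an integration ratio under a set limit after plate pattern correction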
Each line names hits and unclear results; the compound was inactive in the other large screens; ! = a repeat was not active. In the library only some 1.4% were active in any assay of this set; here they are far more common.

Cc1cc2nc3c(=O)n(CCc4ccccc4)c(=O)[nH]c3nc2cc1N	CRFBP-R2 agonist 152
CC1(C(=O)O)CCC(C(=O)NNC(=O)c2ccccc2Cl)C1(C)C (configuration not stated)	none (no result: IDE act)
C#CCOCCOCCOCCNc1nc(N2CCN(C(=O)CCCCCCCCCCNC(=O)[C@@H](CCSC)n3cc(CCO)nn3)CC2)nc(N2CCN(C(=O)CCCCCCCCCCNC(=O)[C@@H]([C@H](C)O)n3cc(C)nn3)CC2)n1	none
COc1ccc(C(=O)Nc2cccc3c2CCCC3)c(OC)c1	none (no result: IDE act)
Cc1c(N2C(=O)c3cccc4cccc(c34)C2=O)c(=O)n(-c2ccccc2)n1C	none
Cc1[nH]c2ccccc2c1C(=O)CN1CCCCC1C (configuration not stated)	CRFBP-R2 agonist 74
COCC(=O)Nc1ccc2c(c1)[C@@H]1C[C@H](CC(=O)OC)O[C@@H](CO)[C@@H]1O2	none (no result: IDE act, IDE cell inh, TPT1 inhibitor)
C=CCC(NC(=O)N(C)C)(C(C)=O)C(=O)OC (configuration not stated)	none (no result: IDE act, IDE cell inh, TPT1 inhibitor, CRFBP-R2 agonist)
Cn1c(N)nc(N)c(NC=O)c1=O	none (no result: IDE act, IDE cell inh, TPT1 inhibitor, CRFBP-R2 agonist)
CCOC(=O)C1C(C(=O)OCC)C2C(=O)C3C(C(=O)OCC)C(C(=O)OCC)C3C(=O)C12 (configuration not stated)	none (no result: IDE act, IDE cell inh, TPT1 inhibitor, CRFBP-R2 agonist)
CCNC(=O)C1CCCN(C(=O)c2ccc3c(c2)OCO3)CC1 (configuration not stated)	none (no result: IDE act, IDE cell inh, TPT1 inhibitor, CRFBP-R2 agonist)
CC(C)(C)OC(=O)Nc1ccccc1-n1nnnc1C(C(=O)c1ccccc1)N1CCN(c2ccccn2)CC1 (configuration not stated)	none (no result: IDE act, IDE cell inh, TPT1 inhibitor, CRFBP-R2 agonist)
CC(=O)C1=C(O)C(=O)N(c2cc(C(C)(C)C)on2)C1c1ccc(C(C)C)cc1 (configuration not stated)	CRFBP-R2 agonist 64
O=C(CN(CCc1ccccc1)C(=O)c1csnn1)NC1CCCC1	none
CCOC(=O)C1=C(C)N=c2s/c(=C\c3ccc(OC(C)=O)cc3)c(=O)n2C1/C=C/c1ccccc1 (configuration not stated)	HNF4A DNA FP 36
Oc1c(C=C2N=c3ccccc3=N2)sc(=S)n1-c1ccc(F)cc1	HNF4A DNA FP 39!
O=C(/C=C/c1ccc(Cl)cc1)Nc1ccc(N2CCCCC2)cc1	IDE act 40
Oc1ccccc1N1CCN(CC(O)COC2CCCc3ccccc32)CC1 (configuration not stated)	none
Cc1cc(C)cc(NS(=O)(=O)c2cnc(Cl)c(Cl)c2)c1	HNF4A DNA FP 40
O=C(OCC(=O)N1N=C(c2ccc(Cl)cc2)CC1c1ccco1)c1ccccc1O (configuration not stated)	none
Cc1ccc(N/C=C(\C#N)S(=O)(=O)c2ccccc2)cc1	IDE act 18
O=c1c2ccccc2nc(/C=C/c2ccc([N+](=O)[O-])o2)n1CCCO	HNF4A DNA FP 74
Cc1ccc(S(=O)(=O)NC(C)(C)C)cc1C(=O)OCC(=O)N1CCCC1=O	none
Cc1ccc(S(=O)(=O)NC(C(=O)O)c2ccccc2)cc1 (configuration not stated)	CRFBP-R2 agonist 133
Cn1c(=O)c(N)c2c3c(c(Br)ccc31)C(=O)c1ccccc1-2	CRFBP-R2 agonist 89
C#CCOCCOCCOCCNc1nc(N2CCN(C(=O)CCCCCCCCCCNC(=O)[C@H](CCCCN)n3cc(C[C@@H](C)CC)nn3)CC2)nc(N2CCN(C(=O)CCCCCCCCCCNC(=O)[C@@H]([C@H](C)O)n3cc(C)nn3)CC2)n1	IDE act 34, HNF4A DNA FP 65
COC12CC(=O)C(C(C)=O)=C(O)C1(C)c1c(O)c(C)c(O)c(C(C)=O)c1O2 (configuration not stated)	HNF4A DNA FP 65 (no result: IDE act, IDE cell inh, TPT1 inhibitor, CRFBP-R2 agonist)
O=S(=O)(/C=C/c1ccccc1)N1CCN(Cc2ccccc2)CC1	none
Nc1nnc(SCC(=O)c2ccccc2)s1	none
COC(=O)C1=NN(C(=O)c2ccc(C)cc2)C(O)(c2ccc(Cl)cc2)C1 (configuration not stated)	CRFBP-R2 agonist 86 (no result: IDE act, HNF4A DNA FP)
COc1ccc(CCNC(=O)COc2cc(O)c3c(c2)OC(C)(C)CC3=O)cc1OC	none
CCCCn1c(=O)[nH]c2nc3cc(N)ccc3nc2c1=O	CRFBP-R2 agonist 232
Cc1ccn2c(NC3CCCCC3)c(-c3ccc(SC4CCCCC4)cc3)nc2c1	HNF4A DNA FP 54 (no result: IDE act, IDE cell inh, TPT1 inhibitor, CRFBP-R2 agonist)
COc1cccc(NC(=O)CN(C)C(=O)c2c(C)nn(-c3ccccc3)c2Cl)c1	none (no result: TPT1 inhibitor)
CSC(C1CCCC1)n1nnc2ccccc21 (configuration not stated)	none
O=C(NNC(=O)c1ccccc1F)c1ccc(Cl)c(S(=O)(=O)N2CCOCC2)c1	none (no result: TPT1 inhibitor)
COc1ccc([C@@H]2[C@@H]3C(=O)N(C(C)(C)C)C(=O)[C@@H]3[C@]3(C)C(=O)N(c4cccc(Cl)c4)C(=O)N23)cc1	none
COc1ccc(N/C=C\C(=O)c2ccc3c(c2)OCO3)cc1	none
CC1=NN(c2ccccc2)C(=O)/C1=C\c1cn(CCC#N)nc1-c1ccc(Cl)cc1	HNF4A DNA FP 35
CCCCc1cc(O)c(CCCC)c(O)c1	CRFBP-R2 agonist 100
Cc1cc(S(=O)(=O)NCc2ccccc2)ccc1OCC(=O)NCC1CCCO1 (configuration not stated)	CRFBP-R2 agonist 241
CCOC(=O)Nc1ccc2c(c1)Cc1cc([N+](=O)[O-])ccc1-2	none (no result: IDE cell inh, TPT1 inhibitor)
COc1ccc(/C=C(\C#N)c2nc3ccccc3[nH]2)cc1O	none (no result: IDE cell inh, TPT1 inhibitor)
CCn1ncc(CN2CCC(n3nccc3NC(=O)c3ccccc3Cl)CC2)c1C	none (no result: IDE act, IDE cell inh, TPT1 inhibitor)
COc1ccccc1C(=O)Oc1ccc2c(c1)O/C(=C\c1ccncc1)C2=O	CRFBP-R2 agonist 124
COC(=O)c1ccc(NC(=O)c2cccc(C)c2[N+](=O)[O-])cc1	none
Cc1sc(NC(=O)C2CCCCC2C(=O)O)c(C(N)=O)c1-c1ccc(C(C)(C)C)cc1 (configuration not stated)	CRFBP-R2 agonist 104
COC(=O)c1ccc(S(=O)(=O)NNC(=O)c2ccc(S(=O)(=O)N3CCCCC3)cc2)cc1	none
c1nnc(NCNc2nncs2)s1	CRFBP-R2 agonist 60 (no result: IDE act, IDE cell inh, TPT1 inhibitor)
CN(Cc1ccccc1)C(=O)CCC1CCN(C(=O)CCC(F)(F)F)CC1	none
COc1ccc(Nc2nc(-c3cccs3)cs2)c(OC)c1	none
O=C(OCC(=O)N1N=C(c2ccc(Cl)cc2)CC1c1ccco1)c1ccco1 (configuration not stated)	CRFBP-R2 agonist 240
Cc1cc(OCc2cc(C(=O)N3CCCCCC3)no2)cc(C)c1Cl	none
Cc1ccccc1-n1nc2c(c1NC(=O)C(C)(C)C)CS(=O)(=O)C2	none
CCc1nc2ccc(C(=O)NCCCn3ccnc3)cn2c1N(C)C(=O)C1CCCCC1	none (no result: IDE act, IDE cell inh, TPT1 inhibitor, CRFBP-R2 agonist)
COc1ccc(C=C(C(=O)O)c2ccc(OC)cc2)cc1	none (no result: IDE cell inh, TPT1 inhibitor)
O=C(O)c1cccc2c1/C(=N/Nc1ccc([N+](=O)[O-])cc1[N+](=O)[O-])c1ccccc1-2	none
COc1cc(/C=C2\CCC(C)C3=C(c4cc(OC)c(OC)c(OC)c4)C(C#N)=C(N)OC32)cc(OC)c1OC (configuration not stated)	HNF4A DNA FP 78, CRFBP-R2 agonist 63 (no result: IDE cell inh, TPT1 inhibitor)
